Each structure is given as a SMILES string.

A word on the Inhibition: it is the relative decrease from the control value, in per cent. A lower Inhibition goes with little suppression.

For the assay, the system named is Plasmodium falciparum. The experiment in a line: GSK_TCMDC: Inhibition of Plasmodium falciparum Dd2 in whole red blood cells, using parasite LDH activity as an index of growth. Test compounds present at 2uM. In kind it is functional.
The compound `O=C(Nc1ccc(-c2nc3ccccc3[nH]2)cc1)c1cccc(S(=O)(=O)N2CCCC2)c1` yielded an Inhibition of 64%. The compound `CC1CCCN(S(=O)(=O)c2cc(Br)cc3c2N(C(=O)C2CC2)CC3)C1` (stereo not given) came in with an Inhibition of 70%. In the case of `COc1ccc(-c2ccc(NC(=O)c3ccc(Cl)cc3)cc2)cc1CN(C)CCO.O=C(O)C(F)(F)F`, the Inhibition was 43%. The same measure for `CCOc1cc(C)ccc1C1CCN(CCCCNC(=O)c2cnc(-c3ccc(C(F)(F)F)cc3)[nH]2)CC1`: 97%; for `Cc1ccc(S(=O)(=O)O)cc1.N=C(NCCc1c[nH]c2ccccc12)NCc1ccccc1Cl`: 45%. The value for `Br.Cc1ccccc1OCCCON1C(=N)N=C(N)NC1(C)C` was 97%. The same measure for `Cl.FC(F)(F)c1ccc2c(NCCc3ccccc3)ccnc2c1`: 9%; for `CCCCCCNc1c2ccccc2nc2ccccc12.Cl`: 32%. As for `Cc1[nH]c(C)c(-c2csc3ccccc23)c(=O)c1Cl`, the Inhibition was 75%.

Compound `CN1CCCN(Cc2ccc(-c3cccc(NC(=O)c4ccc(F)cc4)c3)cc2)CC1.O=C(O)C(F)(F)F` returned an Inhibition of 8%. Compound `O=C(/C=C/c1ccc(-c2nc3ccc(Cl)cc3[nH]2)cc1)NCc1cccc(F)c1` registered an Inhibition of 68%. The same measure for `c1ccc(Oc2ccc(Nc3ccnc4cc(-c5cccc(CNCCN6CCOCC6)c5)ccc34)cc2)cc1`: 98%; for `COc1ccccc1NC(=O)Nc1ccc(-c2ccc(-c3nc4cc(C(F)(F)F)ccc4[nH]3)cc2)cc1`: 61%; for `Cc1[nH]c(C)c(-c2ccc(CCc3ccc(C(F)(F)F)cc3)nc2)c(=O)c1Cl`: 97%. Consider `Fc1ccc2[nH]c(-c3ccc(-c4ccc(CNCCc5cccnc5)cc4)s3)nc2c1.O=C(O)C(F)(F)F`, for which the Inhibition is 99%. For the compound `CCOP(=O)(OCC)c1ccc(OC)c(-c2ccc[nH]2)c1`, the Inhibition was found to be 10%. The same measure for `COc1ccc(CNCCc2cccs2)cc1-c1cccc(S(=O)(=O)NCCN2CCCC2)c1.O=C(O)C(F)(F)F`: 41%.

Regarding `COc1cccc(Nc2c(C(N)=O)cnc3ccc(-c4ccc([S+](C)[O-])cc4)cc23)c1.O=C(O)C(F)(F)F` (stereo not given), the Inhibition stood at 100%. The value for `O=C(Nc1ccc(Cl)c(Cl)c1)C1CCC(=O)N1[C@@H](Cc1ccccc1)C(=O)NCCc1ccc(Cl)cc1` (stereo not given in full) was 0%; that for `O=C(NCCCCN1CCN(CC=Cc2ccccc2)CC1)c1ccc(NC(=O)c2cc(Cl)cc(Cl)c2)cc1` was 63%.

With `COc1ccc2[nH]c(C)cc(=NN=Cc3ccccc3F)c2c1`, the Inhibition was 100%. The same measure for `CC(CC(=O)NCC1(c2ccc(F)cc2Cl)CCOCC1)C(=O)c1ccc(Cl)cc1` (stereo not given): 91%; for `Nc1nc2c(ncn2COC(COCc2ccccc2)COCc2ccccc2)c(=O)[nH]1.Nc1nc2ncn(COC(COCc3ccccc3)COCc3ccccc3)c2c(=O)[nH]1`: 57%. Compound `COc1ccc2ncc(F)c(CCN3CCC(CNCc4cccc5c4OCO5)CC3)c2n1.Cl` came in with an Inhibition of 37%. Turning to `Nc1ncc(Cc2ccc3c(ccc4ccccc43)c2)c(N)n1`, the Inhibition is given as 3%. The same measure for `Cc1cc(N[C@@H](Cc2ccccc2)C(=O)NC2CCCC2)nc(NCCCOC(C)C)n1.O=C(O)C(F)(F)F`: 43%. The value for `O=C(Nc1ccc(-c2csc3nccn23)cc1)c1ccc(Cl)cc1` was 50%; that for `OC(c1cccc2ccccc12)C1CN(CCc2ccccc2)CCC1(O)c1ccccc1` (stereo not given) was 100%; that for `Cc1cccc2nc(-c3cccc(-c4ccc(NC(=O)NCc5ccccc5)cc4)c3)[nH]c12` was 47%. The compound `CNC(=N)c1ccc(NC(=O)c2ccc(C(=O)Nc3ccc(C(=N)NC)cc3)cc2)cc1.Cl` registered an Inhibition of 91%. The value for `CC(C)Sc1nncc(-c2cnnc(SC(C)C)n2)n1` was 100%; that for `CC(C)OC(=O)c1ccccc1S(N)(=O)=O` was 0%; that for `Br.CC1(C)N=C(N)N=C(N)N1OCC1COc2ccccc2O1` (stereo not given) was 66%. The same measure for `CCc1c[nH]c2c(N3CCCC3=O)cc(C(=O)N[C@@H](Cc3ccccc3)[C@H](O)CNC(C)(C)c3cccc(OC)c3)cc12`: 98%; for `Cn1nccc1C(=O)NCCNCc1cccc(-c2ccc(-c3nc4ccccc4[nH]3)cc2)c1.O=C(O)C(F)(F)F`: 98%. On to `CCCn1cc2c(ccc3nc(N)nc(N)c32)n1`, for which the Inhibition stood at 0%. The same measure for `COc1ccc(CNCc2ccc(-c3ccc(-c4nc5cc(F)ccc5[nH]4)cc3)cc2)cc1.O=C(O)C(F)(F)F`: 83%; for `Cc1c(C)c2c(c(C)c1O)CC[C@](C)(C(=O)N1CCC(CCN3CCC(c4c[nH]c5ccccc45)CC3)CC1)O2`: 74%; for `Cc1cc(N[C@@H](Cc2ccccc2)C(=O)Nc2ccccc2)nc(Nc2ccccc2)n1.O=C(O)C(F)(F)F`: 69%. Regarding `O=C(O)C(F)(F)F.c1cc(-c2ccc(CNCCCN3CCOCC3)cc2)cc(-c2nc3ccccc3[nH]2)c1`, the Inhibition is on record as 0%.

The values are drawn from ChEMBL document CHEMBL1157539, “Thousands of chemical starting points for antimalarial lead identification” (Nature, 2010).
